A short description of experiment [1]: NCI Yeast Anticancer Drug Screen. Data for the rad50 strain (AID 155).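 Further: 0% = growth of vehicle-only cultures of the same strain.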 Particulars: S. cerevisiae rad50 strain growth inhibition; at 50.0 µM; hits give high values. The procedure, abridged: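 Vehicle-treated cultures provide the reference for the growth inhibition reported for compound-exposed, repair-deficient yeast.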
Experiment [2] is described as follows: NCI Yeast Anticancer Drug Screen. Data for the mec2-1 strain (AID 157). Particulars: S. cerevisiae mec2-1 strain, at 50.0 µM, hits give high values. The procedure, abridged:
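Each compound was tested on mec2-1 yeast, a strain altered in DNA damage repair or cell cycle control. Growth inhibition is reported relative to vehicle.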

Experiment [3] is described as follows: NCI Yeast Anticancer Drug Screen. Data for the sgs1 mgt1 strain (AID 161).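 Further: 0% = growth of cultures given vehicle only.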 As to conditions: S. cerevisiae sgs1 mgt1 strain, at 50.0 µM, hits give high values. The method, boiled down:
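Test agents were incubated with a DNA-repair-mutant yeast strain. Growth was then read and compared against vehicle-treated controls.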

Experiment [4] is described as follows: NCI Yeast Anticancer Drug Screen. Data for the cln2 rad14 strain (AID 165).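 Further: 0% = growth equal to vehicle treated cultures.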 As to conditions: S. cerevisiae cln2 rad14 strain, at 50.0 µM, hits give high values. The method, boiled down: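 Test compounds were added to cln2 rad14 yeast cultures; inhibition of growth was then determined by comparison with vehicle treatment.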
Experiment [5] in a line: NCI Yeast Anticancer Drug Screen. Data for the bub3 strain (AID 167). As to conditions: S. cerevisiae bub3 mutant strain, at 50.0 µM, hits give high values. The procedure, abridged: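 Mutant yeast screening strain plus compound; vehicle-treated cultures serve as the 0% inhibition reference.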
A short description of experiment [6]: NCI Yeast Anticancer Drug Screen. Data for the mlh1 rad18 strain (AID 175). Particulars: S. cerevisiae mlh1 rad18 strain growth inhibition; at 50.0 µM; hits give high values. The method, boiled down: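 Inhibition values reflect reduced growth of mutant yeast versus vehicle-treated controls following compound exposure; the mutations affect DNA damage repair.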

Compounds without any hit were thinned out: in the full panel of roughly 79,000, 15% have a hit. Values without a mark were called inactive. The source made the active and inactive calls. No stated cut-off is given here; in the data, active means growth inhibition above about 70%; inactive means the rest. Where a SMILES comes first, the peptide text is derived from it.

`CCN(CC)CCN1CC(=O)N2Cc3ccccc3CN2C(=O)C1`: the growth inhibition in experiment [1] is -0.7%; in experiment [2] it was -4.45%; in experiment [3] it was 0.6%; in experiment [4], 10.4%; in experiment [5] it was 4.45%; in experiment [6], 5.9%.
Turning to `N#CC(OC(=O)c1ccccc1)C(OC(=O)c1ccccc1)C(COC(=O)c1ccccc1)OC(=O)c1ccccc1` (stereo not given), the growth inhibition in experiment [1] was -38.9%; in experiment [2], 6.3%; in experiment [3], 9.95%; in experiment [4], 20.5%; in experiment [5] it was -10.5%; in experiment [6] it was 26.6%.
For the compound `CC(C)=CCC1=C(OC2OC(CO)C(O)C(O)C2O)C(=O)c2ccccc2C1=O` (stereo not given), the growth inhibition in experiment [1] was 15.2%; in experiment [2], 15.6%; in experiment [3], 11.2%; in experiment [4], 6.95%; in experiment [5] it was 6.55%; in experiment [6] it was 5.5%.
Consider `C(=C(Sc1ccccc1)Sc1ccccc1)C(Sc1ccccc1)c1ccccc1` (stereo not given), for which the growth inhibition is 12.5% in experiment [1]; 21.9% in experiment [2]; -5.35% in experiment [3]; 10.8% in experiment [4]; 20.7% in experiment [5]; -13.6% in experiment [6].
Regarding `CCOC(=O)c1ccc(NC(=O)Nc2cc(Cl)c(OC)cc2OC)cc1`, the growth inhibition in experiment [1] was 75% (active); in experiment [2], 90.7% (active); in experiment [3], 94% (active); in experiment [4], 91.8% (active); in experiment [5], 76.1% (active); in experiment [6], 85.8% (active).
For the compound `FC1(F)SC2c3ccccc3CC2C1(F)F` (stereo not given), the growth inhibition is 20.4% in experiment [1]; 6.15% in experiment [2]; 7.75% in experiment [3]; -47.2% in experiment [4]; 8.35% in experiment [5]; 9.95% in experiment [6].
For `CC=C/C=C/[C@@H]1O[C@](O)([C@H](CC)C(=O)NC/C=C/C=C(\C)[C@@H](OC)[C@@H](C)[C@@H]2O[C@H](/C=C/C=C/C=C(\C)C(=O)c3c(O)cc[nH]c3=O)[C@H](O)[C@@H]2O)[C@H](O)[C@H](O)C1(C)C`, the growth inhibition is 35.2% in experiment [1]; 18.9% in experiment [2]; 38.9% in experiment [3]; 36.2% in experiment [4]; 29.9% in experiment [5]; 15.6% in experiment [6].
With `Cc1cc(O[Si](C)(C)C)nc(O[Si](C)(C)C)n1`, the growth inhibition in experiment [1] is 1.7%; in experiment [2], -3.7%; in experiment [3], 0.15%; in experiment [4] it was -49%; in experiment [5], -40.3%; in experiment [6], 11.9%.
With `CC(=O)/C=C(/C=N/O)c1ccccc1`, the growth inhibition in experiment [1] is 10.7%; in experiment [2] it was -27.1%; in experiment [3] it was 14.2%; in experiment [4] it was 7.75%; in experiment [5] it was 10.1%; in experiment [6], -55.8%.
In the case of `Cc1ccccc1N1CCN(CC(O)Cc2ccccc2)CC1` (stereo not given), the growth inhibition was 19.6% in experiment [1]; 10% in experiment [2]; 12.1% in experiment [3]; -6.85% in experiment [4]; 15.1% in experiment [5]; 21.1% in experiment [6].
For the compound `C=CCNC(=O)CC(C)(C)C`, the growth inhibition in experiment [1] is 25.6%; in experiment [2], 12.3%; in experiment [3], 0.35%; in experiment [4] it was 9.3%; in experiment [5], 23.9%; in experiment [6], 20.2%.
As to `COC(=O)NC(CI)c1ccccc1` (stereo not given), the growth inhibition in experiment [1] is 14.7%; in experiment [2], -5.8%; in experiment [3], 7.55%; in experiment [4], 8.85%; in experiment [5] it was -6.35%; in experiment [6] it was 23.9%.
`Nc1ncnc2nc[nH]c12`: the growth inhibition was -8.7% in experiment [1]; -6.7% in experiment [2]; 13.9% in experiment [3]; -24.7% in experiment [4]; -12.1% in experiment [5]; -5.7% in experiment [6].
As to `CCC1(CCBr)C(=O)NC(=Nc2ccccc2)NC1=O` (stereo not given), the growth inhibition was 5.6% in experiment [1]; -5.8% in experiment [2]; 5.9% in experiment [3]; -41.1% in experiment [4]; 9.9% in experiment [5]; -14.3% in experiment [6].
For `COc1cccc2c1C(=O)c1c(C)c(C)c(C)c(C)c1-2`, the growth inhibition was 3.3% in experiment [1]; 6% in experiment [2]; 3.05% in experiment [3]; -1.7% in experiment [4]; 14.6% in experiment [5]; -10.1% in experiment [6].
In the case of `Cc1ccc(C)c(N=C2NC(=O)C(CC(=O)Nc3ccc(Cl)cc3Cl)S2)c1` (stereo not given), the growth inhibition is -7.5% in experiment [1]; 2.75% in experiment [2]; -9.65% in experiment [3]; 24.7% in experiment [4]; -10.9% in experiment [5]; -32.6% in experiment [6].
Take `CCOC(=O)C(Cl)Cc1ccccc1` (stereo not given): the growth inhibition in experiment [1] is 4.75%; in experiment [2] it was 13.4%; in experiment [3], 13.4%; in experiment [4], 5.45%; in experiment [5] it was -5.15%; in experiment [6] it was 1.9%.
In the case of `CCOC(=O)c1c([N+](=O)[O-])cnn1C1OC(COC(C)=O)C(OC(C)=O)C1OC(C)=O` (stereo not given), the growth inhibition in experiment [1] is 6.4%; in experiment [2] it was -2%; in experiment [3], 4.6%; in experiment [4], 15.2%; in experiment [5] it was 7.9%; in experiment [6] it was 6.85%.
As to `CC(=O)NC(C(=O)NC(C)C(=O)N1CCCC1C(=O)O)C(C)C` (stereo not drawn) (Ac-Val-Ala-Pro-OH; configuration not given here), the growth inhibition in experiment [1] is 19.1%; in experiment [2] it was -19.5%; in experiment [3], -1.1%; in experiment [4] it was 15.1%; in experiment [5], 0.6%; in experiment [6], -3.65%.
Regarding `S=C(Nc1ccccc1)Nc1nc(-c2ccccc2)c(N=Nc2ccccc2)s1`, the growth inhibition was 29.8% in experiment [1]; -1% in experiment [2]; 4.05% in experiment [3]; 10.1% in experiment [4]; 12.9% in experiment [5]; 2% in experiment [6].

The values are drawn from PubChem BioAssay (NCI).
